SENP8 block-1 – inhibitors of human SENP8 protease. Q96LD8. purified SENP8, Z-RLRGG-aminoluciferin cleavage, luminescence. inhibition, % at 10 µM. 1.2% of 330,000 active. AID 2540; in the data active = inhibition above about 50%
SENP6 block – blocks the human protease SENP6 | Q9GZR1 | Recombinant SENP6 catalytic domain, aminoluciferin luminescence | inhibition, % at 10 µM | 1.8% of 330,000 active | AID 2599;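 active = inhibition above about 50% at the single tested dose, limit read from the data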;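 note: plate controls were DMSO wells with enzyme for no effect and DMSO wells lacking enzyme for full effect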
Target sequence (Q9GZR1 628-1112 limits assumed): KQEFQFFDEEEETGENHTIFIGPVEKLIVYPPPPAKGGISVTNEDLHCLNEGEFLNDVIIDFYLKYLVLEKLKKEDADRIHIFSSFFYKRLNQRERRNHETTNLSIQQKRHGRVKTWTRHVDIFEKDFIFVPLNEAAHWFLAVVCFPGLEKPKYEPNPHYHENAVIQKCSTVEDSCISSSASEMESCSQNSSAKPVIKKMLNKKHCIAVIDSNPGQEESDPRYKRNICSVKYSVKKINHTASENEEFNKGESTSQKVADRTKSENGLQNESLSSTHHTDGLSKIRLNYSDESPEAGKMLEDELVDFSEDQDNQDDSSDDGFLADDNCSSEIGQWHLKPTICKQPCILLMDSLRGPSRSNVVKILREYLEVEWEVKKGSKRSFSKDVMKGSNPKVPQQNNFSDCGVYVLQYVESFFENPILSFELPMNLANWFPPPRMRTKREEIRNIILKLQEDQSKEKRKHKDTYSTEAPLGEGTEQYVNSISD
PPC-1+TRAIL kill – compounds killing PPC-1 cancer cells with TRAIL present (potentiator screen, no TRAIL-free arm) | AID 1443 | 0.41% of 220,000 active | cell killing (% activity), % at 4 µM or 5 µM | PPC-1 cells + TRAIL, ATPLite viability luminescence;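 active = cell killing above 50% in the first pass at 4 µM, then a duplicate retest at 5 µM averaging 50% or more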;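 note: plate controls were cells with TRAIL plus DMSO for no effect and medium-only wells lacking cells for full effect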
SENP7 inh – blocks the human protease SENP7 | 1.5% of 330,000 active | inhibition, % at 5 µM | recombinant SENP7, Z-RLRGG-aminoluciferin luminescence, 40 min;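 active = inhibition above about 50% at the single test dose, limit read from the data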;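 note: plate controls were DMSO with enzyme for no effect and no enzyme buffer wells for full effect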
C8 TRAIL sens – sensitizes caspase-8 expressing cells to TRAIL | inhibition (viability loss, TRAIL sensitization), % at 10 µM | 1% of 360,000 active | NB7+C8 cells + TRAIL, ATPlite viability luminescence;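 active = compounds causing at least 50% loss of cell viability in the single-dose screen, relative to plate controls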
SENP8 block-2 – inhibitors of human SENP8 protease; recombinant SENP8, Nedd8 substrate fluorescence; inhibition, % at 20 µM; 0.64% of 360,000 active; in the data active = inhibition mostly above about 40%, no sharp cut-off; inactive = mostly below about 27%
SENP8 confirm – human SENP8 inhibition, confirmed | shares compounds with SENP7 inh | Recombinant SENP8, Z-RLRGG-aminoluciferin luminescence, 60 min | inhibition, % at 12.5 µM | 40% of 6,200 active | AID 488912;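 active = mean inhibition across replicates above about 50%, limit read from the data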
SENP6 confirm – confirmation of human SENP6 protease inhibitors. shares compounds with SENP7 inh. recombinant SENP6, Z-RLRGG-aminoluciferin luminescence. inhibition, % at 12.5 µM. 58% of 6,200 active. AID 488915
SENP7 confirm – confirmation of human SENP7 protease inhibitors. shares compounds with SENP7 inh. recombinant SENP7, Z-RLRGG-aminoluciferin luminescence, 40 min. inhibition, % at 12.5 µM. 69% of 6,200 active
Casp3 select – inhibits human caspase-3 in SENP selectivity test; shares compounds with SENP7 inh; purified caspase-3, Z-DEVD-aminoluciferin luminescence, 60 min; inhibition, % at 12.5 µM; 60% of 6,200 active;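 active = mean inhibition above about 50%, limit read from the data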;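 note: plate controls were enzyme with DMSO for no effect and wells without caspase-3 for full effect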
SENP luc ctr – counter-screen for SENP inhibitors: luminescence interference; AID 488919; Pre-incubated SENP8/Z-RLRGG-aminoluciferin, luciferase luminescence interference; inhibition, % at 12.5 µM; 39% of 6,200 active; shares compounds with SENP7 inh;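 active = mean inhibition above about 50% when retested at one dose, limit read from the data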;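 note: plate controls were DMSO wells with completed reaction for no effect and substrate without enzyme for full effect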
An asterisk follows results filed as active; x = no result shown. Only some compounds are listed: those with a hit (about 3% of all), similar ones and a draw of the others.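 Rule for the calls, unless noted: active = mean inhibition above about 50% in the one-dose retest (limit read from the data); inactive = the rest.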

SMILES	SENP8 block-1	SENP6 block	PPC-1+TRAIL kill	SENP7 inh	C8 TRAIL sens	SENP8 block-2	SENP8 confirm	SENP6 confirm	SENP7 confirm	Casp3 select	SENP luc ctr
CC1CCCCC1NC(=O)CN1C(=O)NC(C)(c2cc(F)ccc2F)C1=O (stereo unspecified)	1	-5	x	5	-13	-6	x	x	x	x	x
COc1cc(CCC(=O)NCCc2ccc(F)cc2)cc(OC)c1OC	-2	-3	x	-1	-8	10	x	x	x	x	x
O=C(O)c1ccc(NC2=C/C(=N/S(=O)(=O)c3ccccc3)c3ccccc3C2=O)cc1	87*	93*	30	60*	38	61*	95*	98*	92*	19	7
O=C1CC(/C=C/c2ccccc2)=Nc2ccccc2N1	47	67*	13	50	-3	-46	46	44	56*	33	6
Cc1ncoc1C(=O)Nc1ncc([N+](=O)[O-])s1	93*	95*	5	97*	3	21	99*	100*	103*	99*	98*
Cc1noc(C)c1S(=O)(=O)N(CC(=O)NC(C)c1ccccc1)c1ccc(C(C)C)cc1 (stereo unspecified)	-5	-5	x	1	5	8	x	x	x	x	x
CCn1c(C)c(C(C)=O)cc(C#N)c1=O	-5	5	14	79*	0	11	-7	-2	-6	-3	-5
NC(=O)c1cccc(-c2noc(-c3ccccc3F)n2)c1	56*	74*	x	57*	25	9	4	52*	81*	66*	12
Cc1ccc(/C=N/N=C/c2ccc(C)s2)s1	41	77*	25	63*	40	22	42	60*	82*	29	46
CSc1cccc(NC(=O)Nc2ccc(Cl)cc2)c1	-1	-19	33	0	3	23	x	x	x	x	x
O=C(CSc1ncnc2ccccc12)c1cccs1	8	-66	2	56*	3	2	30	52*	87*	27	7
Clc1cccc(-c2cc3nc4c(c(NCc5ccco5)n3n2)CCCC4)c1	53*	81*	28	26	25	-266	-4	8	3	7	4
COc1ccc2o/c(=N\O)c(C(=O)Nc3ccccc3OC)cc2c1	-11	-21	11	-7	-8	-58	x	x	x	x	x
COC/C=C/C1=CC2=CC(=O)C(C)(OC(=O)c3cnc4ccccc4n3)C(=O)C2=CN1c1ccccc1 (stereo unspecified)	64*	3	3	1	x	x	12	11	6	4	0
CC(=O)N(C)c1ccc(N=Cc2cc3c(cc2[N+](=O)[O-])OCO3)cc1	18	41	x	13	3	-132	x	x	x	x	x
CN(CCCC(=O)NCc1ccc2c(c1)OCO2)S(=O)(=O)c1ccc([N+](=O)[O-])cc1	-3	-22	x	-2	-9	12	x	x	x	x	x
CN(C(=O)CCN1C(=O)S/C(=C\c2ccccc2)C1=O)C1CCS(=O)(=O)C1 (stereo unspecified)	-4	-13	x	-10	-4	-11	x	x	x	x	x
O=C(Nc1ncc([N+](=O)[O-])s1)c1cccs1	96*	97*	x	99*	20	20	96*	98*	103*	98*	98*
C#CCN(C[C@H]1[C@H](OC(=O)NCc2ccco2)[C@H](OC(=O)NCc2ccco2)C[C@@H](C(=O)OC)[C@H]1C(=O)OC)S(=O)(=O)c1ccc(C)cc1	x	x	x	x	-4	-14	x	x	x	x	x
CCc1cc(C(=O)NNC(=S)Nc2ccccc2C)cs1	36	60*	28	28	24	13	33	30	19	14	38
O=C(Nc1ncc([N+](=O)[O-])s1)c1ccccc1Br	86*	90*	x	76*	-2	28	91*	90*	100*	94*	71*
CCCS(=O)(=O)NC(=O)C1(C)CCN1C(=O)Cc1ccc(Cl)cc1Cl (stereo unspecified)	x	x	x	x	-10	32	x	x	x	x	x
O=C(Oc1c(CN2CCOCC2)cc(Cl)c2cccnc12)c1ccccc1	1	-1	x	4	37	6	x	x	x	x	x
COc1ccc(NC(=S)Nc2cccc3cnccc23)cc1	-7	88*	57*	67*	-2	-31	11	40	22	7	4
O=C(O)C1CCN(Cc2ccccn2)CC1	5	83*	28	2	-2	15	11	1	5	6	3
SMILES	SENP8 block-1	SENP6 block	PPC-1+TRAIL kill	SENP7 inh	C8 TRAIL sens	SENP8 block-2	SENP8 confirm	SENP6 confirm	SENP7 confirm	Casp3 select	SENP luc ctr
COc1cc(/C=N/N2CCOCC2)ccc1OC(=O)c1ccco1	40	60*	5	70*	-7	-2	60*	57*	88*	67*	77*
COC(=O)COc1ccc2cc(-c3ccccc3)c(=O)oc2c1	34	55*	x	50	4	-400	16	44	7	23	2
Cc1[nH]n(-c2ccc([N+](=O)[O-])cc2)c(=O)c1C=NCCN1CCN(C(=O)C(C)C)CC1	62*	85*	20	78*	29	25	23	28	39	48	43
Cc1cc(N2CCN(C)CC2)nc2ccc(NC(=S)N3CCN(c4ccc(Cl)cc4)CC3)cc12	2	55*	15	8	-22	-387	12	6	9	5	3
CCOc1ccc(/C=C/C(=O)Oc2ccccc2)cc1	12	12	x	59*	-13	-2	16	15	34	33	12
COCCN1C(=O)CCC1(C)c1nnnn1-c1ccc2ccccc2c1 (stereo unspecified)	x	x	x	x	4	13	x	x	x	x	x
CCOC(=O)C1=C(C)Nc2ccccc2N=C1NC(=O)C1CCN(C(=O)c2ccccc2C)CC1	0	-14	x	-1	-39	14	x	x	x	x	x
COc1cc(/C=C(\C#N)c2nc3ccccc3[nH]2)ccc1Oc1ccc([N+](=O)[O-])cn1	-6	-12	-2	9	23	-273	x	x	x	x	x
CS(=O)(=O)c1ccc(Cl)c(NC(=O)COC(=O)CCN2C(=O)C3CC=CCC3C2=O)c1 (stereo unspecified)	x	x	x	x	-11	7	x	x	x	x	x
Cc1cccc(NC(=O)COC(=O)CN2C(=O)C3CCCCC3C2=O)c1C (stereo unspecified)	x	x	x	x	1	11	x	x	x	x	x
O=C(Nc1nc2ccccc2[nH]1)c1cccs1	45	17	47	69*	44	-19	43	73*	89*	88*	10

Screening results: PubChem, Sanford-Burnham Center for Chemical Genomics
